# Source: PubChem
# Pf Dd2 inh – Plasmodium falciparum Dd2 growth inhibition | P. falciparum Dd2 growth, SYBR Green, 72 h | Potency, µM (series often up to 28.9 µM), for inactives: top-dose activity, negative = inhibition, hits mostly inhibitors | 120,000 tested, 4.3% active | AID 1347417; active = well fitted inhibition curve with a large enough effect;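 also: plate controls were DMSO vehicle for no effect and reference drug for full effect; nearly all actives have a fitted effect of over 65% in size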
#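 Readout: SYBR Green fluorescence, 485 nm excitation, 535 nm emission, after ~16 h lysis at 37C. Before that, Dd2-infected red cells (2.5% hematocrit) grew 72 h with compound, 29 uM top final concentration.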
# Numbers without * were called inactive; i = inactive; [ ] = remark or other dose. The full list was thinned out, with hits kept by preference. Potency is read from the fitted curve at half-maximal effect.
SMILES,Pf Dd2 inh
Cc1c(CC(=O)NC2CCOCC2)c2c(n1Cc1ccc(F)cc1)CCCC2=O,-13%
Cc1ccc(-n2c(/C=C/c3cccs3)nc3ccccc3c2=O)cc1C,8.9µM*
Cc1cncc(C(=O)N2CC[C@@H](c3ccc4ccccc4c3)[C@H](O)C2)c1,-15%
CC(=O)Nc1ccc(-c2c(-c3cccc(C)c3)nn(-c3ccc(F)cc3)c2OC(C)=O)cc1,-17%
O=C(c1cccc(Cl)c1)N1CCC(N2CC3CCCN3C2=O)CC1 (stereo not drawn),20%
CCN1CCSc2ccc(C(=O)NCc3ccc(OC(C)C)cc3)cc21,17%
CC(=O)NCC(=O)N1Cc2ccccc2CC2(CCN(Cc3ccccc3)C2)C1 (stereo not drawn),-18%
COc1ccc(-c2noc(-c3ncn4c3COC(c3ccc(F)cc3)C4)n2)cc1OC (stereo not drawn),8.9µM*
CCC(=O)N1Cc2ccccc2CC2(CCCN(CC3CCNCC3)C2)C1 (stereo not drawn),-2%
CCOc1ccc(C(=O)Nc2ccc(-c3nnc4n3CCCCC4)cc2)cc1OCC,-18%
O=C1CC2(CCN(C(=O)C3(c4ccc(F)cc4)CCOCC3)C2)C(=O)N1 (stereo not drawn),-21%
Cc1oc2ccc(O)c(CN3CCN(Cc4ccccc4)CC3)c2c1C(=O)Nc1cccc(Cl)c1C,0.56µM*
Cc1ccc(-n2c(/C=C\c3ccc(F)cc3)nc3ccccc3c2=O)cc1Cl,i
O=C(Nc1ccccc1)O[C@@H]1CO[C@H]2[C@@H]1OC[C@@H]2NC(=S)Nc1ccc(F)cc1,-30%[44.1 µM]
O=C(c1cccs1)N1CCC2(CC1)CC(Cc1ccc(F)cc1)CCO2 (stereo not drawn),-1%
Cc1ccccc1C(=O)NC1CCN(c2cc(-c3ccc(F)cc3)[nH]n2)C1 (stereo not drawn),i
CCOc1ccc(-c2nonc2NC(=O)c2ccco2)cc1,32%
COc1ccc(-c2noc(-c3cccn3CC(=O)Nc3ccc(F)c(F)c3)n2)cc1F,2.8µM*
CCC(C(=O)NCc1nnc2ccc(-c3ccc(OC)cc3)nn12)c1ccccc1 (stereo not drawn),-17%
COc1nccc(N2CCC(CC(=O)NC3CCN(Cc4ccccc4)CC3)CC2)n1,-13%
COc1cc(C2c3c(oc4ccc(C)cc4c3=O)C(=O)N2Cc2ccccc2)ccc1O (stereo not drawn),-23%
O=C(NC[C@H]1C[C@@H]2CCN1C[C@@H]2CN1CCCCC1)c1ccccc1,i
N#Cc1ccccc1CN1CCCC(C(=O)NCc2ccccc2)CCNC(=O)CC1 (stereo not drawn),i
COc1cccc(C(=O)N2CC[C@](O)(c3ccccc3)[C@H](N(C)C)C2)c1,i[5.79 µM]
O=C(CCC1CCN(Cc2ccc(Cl)s2)CC1)N1CCN(c2ccccc2)CC1,-13%
SMILES,Pf Dd2 inh
Cc1ccc(C2=CC(c3c(F)cccc3Cl)n3ncnc3N2)cc1C (stereo not drawn),3%
COc1ccccc1-c1ccc2ncc(Nc3cccc(O)c3)n2n1,13µM*
Cc1cn2nc(C(=O)N3CCC(C(=O)NC4CCCC4)CC3)cc2c(=O)[nH]1,-1%
CN1c2cc(C(=O)Nc3ccc(Br)cc3)ccc2C(=O)N2CCCCCC21 (stereo not drawn),-21%
Cc1cnccc1N1CCCN(C(=O)Cn2ccnc2-c2ccccc2)CC1,21%
COCCCN1C(=O)c2[nH]nc(-c3cc(C)ccc3O)c2C1c1ccc(F)cc1 (stereo not drawn),-29%
CC(C)CCNC(=O)c1c(OCC2CC2)cc(=O)n2c1CCCCC2,11%
Cc1cnc(CCNC(=O)NC(C)(C)C)n1Cc1ccccc1,4µM*
COC[C@H]1C[C@@H](NS(=O)(=O)c2ccccc2)[C@H](O)[C@@H]1O,18%[44.1 µM]
Cc1nnc(CN(C)C(=O)CC(c2ccccc2)c2ccc(Cl)cc2)o1 (stereo not drawn),-2%
Cc1cnc(CC2CCCN(C(=O)c3ccn[nH]3)C2)n1Cc1ccccc1 (stereo not drawn),i
CC(=O)NC[C@H]1CCN(C(=O)NCc2ccc(F)cc2)C[C@H]1N(C)C,26%
O=C(c1ccco1)N1CCN(C(=O)C2NCCc3[nH]cnc32)CC1 (stereo not drawn),21%
CNC(=O)C1(N2CCC[C@H]2C(=O)NCc2ccccn2)CCCCC1,17%[44.1 µM]
O=c1cc(-c2ccccc2)c2ccc3c(c2o1)CN(Cc1cccc(Cl)c1)CO3,0.63µM*
Cc1ccsc1C(=O)N1CCC(N2C[C@H](O)C[C@H]2C(=O)NCc2cccnc2)CC1,6%
Cc1cc(C(F)(F)F)nn1CC(=O)N1CCN2CCS(=O)(=O)N(C3CC3)C(=O)C2C1 (stereo not drawn),4%
